Source: PMC7862700, “An all-to-all approach to the identification of sequence-specific readers for epigenetic DNA modifications on cytosine”

Experiments:
Assay in all cases: DAPPL (digital affinity profiling via proximity ligation, sequencing); 10 mM Tris-HCl pH 7.5, 50 mM NaCl, 1 mM DTT, 4% glycerol, room temperature, 30 min; GST-TFs on glutathione beads, 16-mer random dsDNA library, 0.1% formaldehyde crosslink after washing; high values mean tight binding
Details in all cases: protein: recombinant; tags: N-terminal GST; dsDNA, one strand shown
ERF = molecular target: T1, ERF (Homo sapiens, UniProt P50548 1-548)
T1 sequence: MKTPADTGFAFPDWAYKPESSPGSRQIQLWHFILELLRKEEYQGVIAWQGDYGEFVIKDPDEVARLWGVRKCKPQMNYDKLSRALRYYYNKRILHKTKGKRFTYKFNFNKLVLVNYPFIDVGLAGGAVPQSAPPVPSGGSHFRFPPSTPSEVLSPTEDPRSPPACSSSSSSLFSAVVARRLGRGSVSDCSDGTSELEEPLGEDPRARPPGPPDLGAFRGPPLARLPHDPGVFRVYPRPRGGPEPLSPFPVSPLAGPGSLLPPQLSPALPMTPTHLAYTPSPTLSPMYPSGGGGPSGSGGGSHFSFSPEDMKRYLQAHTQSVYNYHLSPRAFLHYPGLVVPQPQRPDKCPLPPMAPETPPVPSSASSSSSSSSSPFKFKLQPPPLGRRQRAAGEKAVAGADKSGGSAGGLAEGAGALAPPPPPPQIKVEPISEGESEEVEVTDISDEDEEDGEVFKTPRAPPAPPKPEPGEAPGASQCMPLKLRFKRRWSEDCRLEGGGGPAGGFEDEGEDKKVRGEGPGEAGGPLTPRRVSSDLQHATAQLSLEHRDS
Procedure, shortened: (§1)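 Human transcription factors fused to GST were expressed in yeast, captured on glutathione beads, given DNA barcodes and pooled with a GST-only negative control. Pools were incubated with 200 nmole of a 16-mer random double-stranded DNA library in Tris/NaCl/DTT/glycerol buffer at room temperature for 30 min. They were then washed, crosslinked with 0.1% formaldehyde, proximity-ligated (BsaI/T4 ligase, 1 h, 37 °C), PCR-amplified and sequenced on an Illumina NextSeq500. Binding signal is each 6-mer's read frequency for a factor divided by its frequency for the GST control.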

ETV3L = molecular target: T2, ETV3L (Homo sapiens, UniProt Q6ZN32 1-361)
T2 sequence: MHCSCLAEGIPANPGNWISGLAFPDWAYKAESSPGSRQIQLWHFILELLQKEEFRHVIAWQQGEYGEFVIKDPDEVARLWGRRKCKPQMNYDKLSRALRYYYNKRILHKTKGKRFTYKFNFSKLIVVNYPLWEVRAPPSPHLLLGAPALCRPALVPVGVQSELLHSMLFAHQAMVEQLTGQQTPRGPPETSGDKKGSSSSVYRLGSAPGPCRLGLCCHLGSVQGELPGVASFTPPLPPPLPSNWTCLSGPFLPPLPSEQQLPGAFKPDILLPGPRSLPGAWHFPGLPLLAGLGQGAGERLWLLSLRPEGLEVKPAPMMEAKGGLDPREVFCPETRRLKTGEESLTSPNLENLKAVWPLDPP
Procedure, shortened: as §1

ETS2 = molecular target: T3, ETS2 (Homo sapiens, UniProt P15036 1-469)
T3 sequence: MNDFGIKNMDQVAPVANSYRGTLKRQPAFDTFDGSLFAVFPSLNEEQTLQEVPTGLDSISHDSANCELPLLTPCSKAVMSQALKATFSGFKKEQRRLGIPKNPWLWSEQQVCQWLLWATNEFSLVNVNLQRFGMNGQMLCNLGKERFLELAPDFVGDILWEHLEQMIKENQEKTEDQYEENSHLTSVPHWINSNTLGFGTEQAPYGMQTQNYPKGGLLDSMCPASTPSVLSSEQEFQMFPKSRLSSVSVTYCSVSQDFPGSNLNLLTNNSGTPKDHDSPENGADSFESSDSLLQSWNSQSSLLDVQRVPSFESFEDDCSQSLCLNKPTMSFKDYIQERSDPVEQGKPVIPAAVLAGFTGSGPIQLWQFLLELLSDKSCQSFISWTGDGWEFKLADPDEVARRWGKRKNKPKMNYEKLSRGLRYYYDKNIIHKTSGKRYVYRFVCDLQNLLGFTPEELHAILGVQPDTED
Procedure, shortened: as §1

SPDEF = molecular target: T4, SPDEF (Homo sapiens, UniProt O95238 1-335)
T4 sequence: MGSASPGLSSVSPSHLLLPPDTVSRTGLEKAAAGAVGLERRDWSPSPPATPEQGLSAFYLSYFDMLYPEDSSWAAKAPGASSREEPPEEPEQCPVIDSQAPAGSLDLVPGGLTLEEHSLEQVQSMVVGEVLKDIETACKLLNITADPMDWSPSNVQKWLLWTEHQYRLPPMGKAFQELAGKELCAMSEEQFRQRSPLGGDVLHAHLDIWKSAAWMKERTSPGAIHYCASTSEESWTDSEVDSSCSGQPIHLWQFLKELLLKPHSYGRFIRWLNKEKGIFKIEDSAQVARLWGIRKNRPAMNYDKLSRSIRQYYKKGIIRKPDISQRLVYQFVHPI
Procedure, shortened: as §1

ETV7 = molecular target: T5, ETV7 (Homo sapiens, UniProt Q9Y603 1-341)
T5 sequence: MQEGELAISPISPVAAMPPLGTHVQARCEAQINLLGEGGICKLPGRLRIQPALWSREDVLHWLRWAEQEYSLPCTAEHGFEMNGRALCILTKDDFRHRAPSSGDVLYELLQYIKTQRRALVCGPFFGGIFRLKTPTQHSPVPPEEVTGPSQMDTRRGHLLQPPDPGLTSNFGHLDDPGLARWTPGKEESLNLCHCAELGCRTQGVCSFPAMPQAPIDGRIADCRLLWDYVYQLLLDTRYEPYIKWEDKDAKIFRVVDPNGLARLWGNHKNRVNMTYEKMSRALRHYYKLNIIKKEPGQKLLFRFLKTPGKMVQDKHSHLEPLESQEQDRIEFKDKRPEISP
Procedure, shortened: as §1

ELF5 = molecular target: T6, ELF5 (Homo sapiens, UniProt Q9UKW6-2 1-255)
T6 sequence: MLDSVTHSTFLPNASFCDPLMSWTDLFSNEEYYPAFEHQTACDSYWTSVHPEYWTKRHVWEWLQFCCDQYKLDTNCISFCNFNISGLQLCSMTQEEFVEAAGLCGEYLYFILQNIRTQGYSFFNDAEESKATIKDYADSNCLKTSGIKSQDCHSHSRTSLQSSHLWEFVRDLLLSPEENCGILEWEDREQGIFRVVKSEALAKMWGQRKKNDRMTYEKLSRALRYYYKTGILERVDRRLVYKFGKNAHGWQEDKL
Procedure, shortened: as §1

ETV3 = molecular target: T7, ETV3 (Homo sapiens, UniProt P41162-2 1-143)
T7 sequence: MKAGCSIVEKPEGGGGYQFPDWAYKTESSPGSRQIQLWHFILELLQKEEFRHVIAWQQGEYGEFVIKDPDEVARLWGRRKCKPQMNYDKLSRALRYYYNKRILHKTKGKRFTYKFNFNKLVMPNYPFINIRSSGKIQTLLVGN
Procedure, shortened: as §1

ETV6 = ETV6 (Homo sapiens, UniProt P41212 1-452)
Sequence of ETV6 (P41212 whole entry): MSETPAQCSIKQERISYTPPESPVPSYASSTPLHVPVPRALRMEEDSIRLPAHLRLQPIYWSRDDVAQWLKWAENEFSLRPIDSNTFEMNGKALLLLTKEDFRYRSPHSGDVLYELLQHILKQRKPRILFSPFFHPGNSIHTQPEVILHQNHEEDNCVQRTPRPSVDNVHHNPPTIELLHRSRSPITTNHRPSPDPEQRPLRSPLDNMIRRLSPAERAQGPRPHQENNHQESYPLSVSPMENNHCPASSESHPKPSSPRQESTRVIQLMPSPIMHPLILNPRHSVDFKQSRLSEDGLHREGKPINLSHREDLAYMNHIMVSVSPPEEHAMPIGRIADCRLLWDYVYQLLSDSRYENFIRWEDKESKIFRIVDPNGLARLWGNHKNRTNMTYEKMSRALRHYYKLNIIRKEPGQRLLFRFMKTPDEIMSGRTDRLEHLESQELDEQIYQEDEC
Procedure, shortened: as §1

Sequence	binding signal (ERF)	binding signal (ETV3L)	binding signal (ETS2)	binding signal (SPDEF)	binding signal (ETV7)	binding signal (ELF5)	binding signal (ETV3)	binding signal (ETV6)
TATTCT	1.22 fold enrichment (6-mer frequency, TF over GST control)	1.35 fold enrichment (6-mer frequency, TF over GST control)	1.36 fold enrichment (6-mer frequency, TF over GST control)	1.34 fold enrichment (6-mer frequency, TF over GST control)	1.42 fold enrichment (6-mer frequency, TF over GST control)	1.32 fold enrichment (6-mer frequency, TF over GST control)	1.31 fold enrichment (6-mer frequency, TF over GST control)	1.4 fold enrichment (6-mer frequency, TF over GST control)
ATAGAA	1.1 fold enrichment (6-mer frequency, TF over GST control)	1.1 fold enrichment (6-mer frequency, TF over GST control)	1.07 fold enrichment (6-mer frequency, TF over GST control)	1.02 fold enrichment (6-mer frequency, TF over GST control)	1.16 fold enrichment (6-mer frequency, TF over GST control)	1.04 fold enrichment (6-mer frequency, TF over GST control)	1.1 fold enrichment (6-mer frequency, TF over GST control)	1.13 fold enrichment (6-mer frequency, TF over GST control)
ATAACA	1.31 fold enrichment (6-mer frequency, TF over GST control)	1.28 fold enrichment (6-mer frequency, TF over GST control)	1.27 fold enrichment (6-mer frequency, TF over GST control)	1.21 fold enrichment (6-mer frequency, TF over GST control)	1.32 fold enrichment (6-mer frequency, TF over GST control)	1.28 fold enrichment (6-mer frequency, TF over GST control)	1.2 fold enrichment (6-mer frequency, TF over GST control)	1.26 fold enrichment (6-mer frequency, TF over GST control)
ATACAT	1.27 fold enrichment (6-mer frequency, TF over GST control)	1.2 fold enrichment (6-mer frequency, TF over GST control)	1.24 fold enrichment (6-mer frequency, TF over GST control)	1.6 fold enrichment (6-mer frequency, TF over GST control)	1.36 fold enrichment (6-mer frequency, TF over GST control)	1.29 fold enrichment (6-mer frequency, TF over GST control)	1.26 fold enrichment (6-mer frequency, TF over GST control)	1.28 fold enrichment (6-mer frequency, TF over GST control)
TCCCTC	1.46 fold enrichment (6-mer frequency, TF over GST control)	1.41 fold enrichment (6-mer frequency, TF over GST control)	1.49 fold enrichment (6-mer frequency, TF over GST control)	1.4 fold enrichment (6-mer frequency, TF over GST control)	1.4 fold enrichment (6-mer frequency, TF over GST control)	1.53 fold enrichment (6-mer frequency, TF over GST control)	1.49 fold enrichment (6-mer frequency, TF over GST control)	1.43 fold enrichment (6-mer frequency, TF over GST control)
TTCAGG	1.15 fold enrichment (6-mer frequency, TF over GST control)	1.1 fold enrichment (6-mer frequency, TF over GST control)	1.12 fold enrichment (6-mer frequency, TF over GST control)	1.25 fold enrichment (6-mer frequency, TF over GST control)	1.15 fold enrichment (6-mer frequency, TF over GST control)	1.15 fold enrichment (6-mer frequency, TF over GST control)	1.1 fold enrichment (6-mer frequency, TF over GST control)	1.11 fold enrichment (6-mer frequency, TF over GST control)
AGCCTT	1.21 fold enrichment (6-mer frequency, TF over GST control)	1.11 fold enrichment (6-mer frequency, TF over GST control)	1.07 fold enrichment (6-mer frequency, TF over GST control)	1.02 fold enrichment (6-mer frequency, TF over GST control)	1.1 fold enrichment (6-mer frequency, TF over GST control)	1.1 fold enrichment (6-mer frequency, TF over GST control)	1.18 fold enrichment (6-mer frequency, TF over GST control)	1.08 fold enrichment (6-mer frequency, TF over GST control)
GCTCTC	1.42 fold enrichment (6-mer frequency, TF over GST control)	1.52 fold enrichment (6-mer frequency, TF over GST control)	1.51 fold enrichment (6-mer frequency, TF over GST control)	1.12 fold enrichment (6-mer frequency, TF over GST control)	1.25 fold enrichment (6-mer frequency, TF over GST control)	1.2 fold enrichment (6-mer frequency, TF over GST control)	1.48 fold enrichment (6-mer frequency, TF over GST control)	1.43 fold enrichment (6-mer frequency, TF over GST control)
GCTACT	1.52 fold enrichment (6-mer frequency, TF over GST control)	1.2 fold enrichment (6-mer frequency, TF over GST control)	1.39 fold enrichment (6-mer frequency, TF over GST control)	1.27 fold enrichment (6-mer frequency, TF over GST control)	1.33 fold enrichment (6-mer frequency, TF over GST control)	1.2 fold enrichment (6-mer frequency, TF over GST control)	1.19 fold enrichment (6-mer frequency, TF over GST control)	1.38 fold enrichment (6-mer frequency, TF over GST control)
TGAACA	1.27 fold enrichment (6-mer frequency, TF over GST control)	1.31 fold enrichment (6-mer frequency, TF over GST control)	1.18 fold enrichment (6-mer frequency, TF over GST control)	1.22 fold enrichment (6-mer frequency, TF over GST control)	1.21 fold enrichment (6-mer frequency, TF over GST control)	1.26 fold enrichment (6-mer frequency, TF over GST control)	1.25 fold enrichment (6-mer frequency, TF over GST control)	1.21 fold enrichment (6-mer frequency, TF over GST control)
GCTTCG	1.56 fold enrichment (6-mer frequency, TF over GST control)	1.31 fold enrichment (6-mer frequency, TF over GST control)	1.32 fold enrichment (6-mer frequency, TF over GST control)	1.35 fold enrichment (6-mer frequency, TF over GST control)	1.44 fold enrichment (6-mer frequency, TF over GST control)	1.3 fold enrichment (6-mer frequency, TF over GST control)	1.37 fold enrichment (6-mer frequency, TF over GST control)	1.29 fold enrichment (6-mer frequency, TF over GST control)
CCTGCT	1.53 fold enrichment (6-mer frequency, TF over GST control)	1.65 fold enrichment (6-mer frequency, TF over GST control)	1.62 fold enrichment (6-mer frequency, TF over GST control)	1.82 fold enrichment (6-mer frequency, TF over GST control)	1.65 fold enrichment (6-mer frequency, TF over GST control)	1.84 fold enrichment (6-mer frequency, TF over GST control)	1.67 fold enrichment (6-mer frequency, TF over GST control)	1.68 fold enrichment (6-mer frequency, TF over GST control)
TGTTCT	1.39 fold enrichment (6-mer frequency, TF over GST control)	1.43 fold enrichment (6-mer frequency, TF over GST control)	1.18 fold enrichment (6-mer frequency, TF over GST control)	1.22 fold enrichment (6-mer frequency, TF over GST control)	1.22 fold enrichment (6-mer frequency, TF over GST control)	1.37 fold enrichment (6-mer frequency, TF over GST control)	1.27 fold enrichment (6-mer frequency, TF over GST control)	1.37 fold enrichment (6-mer frequency, TF over GST control)
CTTATG	1.52 fold enrichment (6-mer frequency, TF over GST control)	1.35 fold enrichment (6-mer frequency, TF over GST control)	1.43 fold enrichment (6-mer frequency, TF over GST control)	1.53 fold enrichment (6-mer frequency, TF over GST control)	1.47 fold enrichment (6-mer frequency, TF over GST control)	1.42 fold enrichment (6-mer frequency, TF over GST control)	1.64 fold enrichment (6-mer frequency, TF over GST control)	1.4 fold enrichment (6-mer frequency, TF over GST control)
TCTTGA	1.49 fold enrichment (6-mer frequency, TF over GST control)	1.32 fold enrichment (6-mer frequency, TF over GST control)	1.28 fold enrichment (6-mer frequency, TF over GST control)	1.25 fold enrichment (6-mer frequency, TF over GST control)	1.22 fold enrichment (6-mer frequency, TF over GST control)	1.3 fold enrichment (6-mer frequency, TF over GST control)	1.18 fold enrichment (6-mer frequency, TF over GST control)	1.24 fold enrichment (6-mer frequency, TF over GST control)
